HT1080-NT tox: kills 2HG-producing HT-1080-NT fibrosarcoma cells. hit rate 1.6% among 360,000. HT-1080-NT fibrosarcoma viability, CellTiter-Glo ATP luminescence, 48 h. Potency, µM (series often up to 46.1 µM), hits mostly cytotoxic;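 note: NT is the 2HG producing partner of a matched IDH1 knockdown line; nearly all actives have a fitted effect of over 55% in size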
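HT-1080-NT; 750 cells/well; 5% FBS RPMI; 48 h compound, 37 degrees C; CellTiter-Glo luminescence; curve fitting and curve-class assignment.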
HT1080 IDH1KD tx: toxicity to HT-1080 IDH1 knockdown cells (counter line); HT-1080 IDH1 knockdown viability, ATP luminescence, 48 h; Potency, µM (highest dose often 46.1 µM), usual class: cytotoxic; hit rate 2% among 360,000
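Viability of IDH1-knockdown HT-1080 fibrosarcoma cells was assessed by CellTiter-Glo after 48 h at 37 °C with titrated compound; concentration-effect curves were classified by fit quality and response size.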
TDP1 cell CPT: growth inhibition of DT40 Tdp1-/-;hTDP1 cells with camptothecin (screen for TDP1 inhibitors); chicken DT40 Tdp1-/-;hTDP1 cells + 20 nM CPT, ATP luminescence, 48 h; Potency, µM (titrated, usually from 46.2 µM), most hits filed as inhibitors; hit rate 12% among 420,000; note: nearly all actives have a fitted effect of over 55% in size
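Chicken DT40 Tdp1-/- cells stably complemented with human TDP1 were seeded at 400 cells/well in medium containing 20 nM camptothecin, exposed to pin-transferred compounds, and grown at 37 °C for at least 48 hr. Viability was read as ATP luminescence.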
DT40 TDP1 no CPT: qHTS for Inhibitors of human tyrosyl-DNA phosphodiesterase 1 (TDP1): qHTS in cells in absence of CPT; Potency, µM (highest dose often 46.2 µM), actives largely listed as inhibitors; DT40 Tdp1-/- hTDP1 cells, no CPT, ATP luminescence, 48 h; AID 686978, 2013; hit rate 15% among 420,000; note: nearly all actives have a fitted effect of over 55% in size
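Compound effects on proliferation are scored in DT40 Tdp1-/-;hTDP1 cells in the absence of CPT. ATP levels (CellTiter-Glo luminescence) are recorded after a ≥48 hr, 37 °C incubation.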
KB-3-1 cytotox: kills parental KB-3-1 adenocarcinoma cells; KB-3-1 viability, CellTiter-Glo ATP luminescence, 72 h; Potency, µM (highest dose often 46.1 µM), usual class: cytotoxic; hit rate 1.4% among 400,000; note: nearly all actives have a fitted effect of over 60% in size
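Luminescent ATP read-out (CellTiter-Glo) measures survival of drug-naive KB-3-1 cells after 72 h compound exposure at 37 °C. Titration series was screened from lowest to highest concentration, with DMSO vehicle plates as background controls.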
KB-V1 MDR tox: KB-V1 MDR subline cytotoxicity; KB-V1 MDR cells viability, CellTiter-Glo, 72 h; Potency, µM (doses to about 46.1 µM), actives largely listed as cytotoxic; hit rate 3.4% among 400,000; AID 1347076; note: nearly all actives have a fitted effect of over 60% in size
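KB-V1 cells (P-gp-expressing MDR subline of KB-3-1) in phenol-red-free DMEM with 10% FBS were exposed to library compounds over a concentration series for 72 h at 37 degrees C. Viability read by CellTiter-Glo luminescence; concentration-effect curves fitted after normalization.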
Each line names hits and unclear results; the compound was inactive in the other large screens. In the library only some 19% were active in any assay of this set; here they are far more common. Calls come from the whole dose curve; as a rule, active = well fitted curve in the direction sought with a large enough effect; inconclusive = small, poorly fitted or top-dose-only effect, or another doubt; inactive = no such curve, though single readings can be large; an effect the other way counts as inactive or inconclusive.

O=C(NC1CCCC1)C1CCCN(S(=O)(=O)c2ccc(F)cc2)C1 (centres undefined)	DT40 TDP1 no CPT inconclusive
COc1cc(/C=N/NC(=O)c2csc3c2CCCC3)cc(OC)c1O	TDP1 cell CPT inconclusive, DT40 TDP1 no CPT 5.2µM
COc1cccc2c1OC1(C)CC2NC(=O)N1c1cccc(C(=O)Nc2ccc3c(c2)OCCO3)c1 (centres undefined)	TDP1 cell CPT inconclusive, DT40 TDP1 no CPT 18µM, KB-3-1 cytotox inconclusive
CCCCc1cc(=O)oc2cc(C)cc(OCC(=O)N3CCC(C(=O)O)(c4ccccc4)CC3)c12	KB-V1 MDR tox inconclusive
CCOc1ccccc1NC(=O)C1CCCCN1S(=O)(=O)c1ccccc1 (centres undefined)	TDP1 cell CPT inconclusive, DT40 TDP1 no CPT 21µM, KB-3-1 cytotox inconclusive, KB-V1 MDR tox 8.2µM
COc1ccc(NC(=O)/C(C#N)=C/c2ccc(C)o2)cc1	DT40 TDP1 no CPT inconclusive (no result: HT1080-NT tox, HT1080 IDH1KD tx)
O=Cc1nccc2ccccc12	TDP1 cell CPT 9.2µM, DT40 TDP1 no CPT 6.5µM
Cc1ccc(O)c(NC(=O)c2ccc(Br)c(S(=O)(=O)N3CCCCC3)c2)c1	TDP1 cell CPT 9.2µM, DT40 TDP1 no CPT 5.2µM, KB-V1 MDR tox inconclusive (no result: HT1080-NT tox, HT1080 IDH1KD tx)
CC(N)c1csc(Nc2ncccn2)n1 (centres undefined)	DT40 TDP1 no CPT inconclusive
COc1ccc(-c2coc3c(C(=O)Nc4ccc(OC)nc4)cccc23)c(C)c1	HT1080-NT tox inconclusive, HT1080 IDH1KD tx inconclusive, TDP1 cell CPT 18µM, DT40 TDP1 no CPT 21µM
Cc1ccc(NC(=O)C(=O)NN)cc1	none
Fc1ccc(-c2csc(-c3nc(-c4ccc(Br)s4)cs3)n2)cc1	none (no result: HT1080-NT tox, HT1080 IDH1KD tx)
Cc1ccc2c(c1)[C@H]1[C@H](CO2)[C@H](c2ccccc2)[C@]2(C)C(=O)N(Cc3ccc(Cl)cc3)CC(=O)N12	TDP1 cell CPT inconclusive, DT40 TDP1 no CPT 15µM, KB-3-1 cytotox inconclusive, KB-V1 MDR tox inconclusive
CC(C)(C)[C@@H]1C=C(C(=O)Nc2ccccc2)O[C@H](OCc2ccc(CO)cc2)C1	TDP1 cell CPT 23µM, DT40 TDP1 no CPT 21µM
CCOc1cc(/C=C/C(=O)c2ccc(O)cc2)ccc1OCC(=O)N(C)C	HT1080 IDH1KD tx inconclusive, TDP1 cell CPT inconclusive, DT40 TDP1 no CPT inconclusive
C/C(=N\NC(=O)c1cccc(N/N=C(\C)c2cc(O)ccc2O)c1)c1cc(O)ccc1O	HT1080-NT tox 23µM, HT1080 IDH1KD tx 18µM, TDP1 cell CPT 12µM, DT40 TDP1 no CPT 16µM, KB-3-1 cytotox inconclusive, KB-V1 MDR tox inconclusive
COc1cccc(/C=C/C(=O)c2ccc3c(c2)OCCO3)c1OC	HT1080-NT tox inconclusive, HT1080 IDH1KD tx inconclusive, TDP1 cell CPT 4.1µM, DT40 TDP1 no CPT inconclusive
CCCc1nc2oc3c(NCCCN(C)C)ncnc3c2c2c1CCCC2	HT1080 IDH1KD tx inconclusive, TDP1 cell CPT inconclusive, DT40 TDP1 no CPT inconclusive, KB-V1 MDR tox inconclusive
O=c1c2sccc2n(Cc2cc(=O)n3cc(Cl)ccc3n2)c(=O)n1-c1ccccc1	none (no result: HT1080-NT tox, HT1080 IDH1KD tx, KB-3-1 cytotox, KB-V1 MDR tox)
Cn1c(=O)c2c(SCC(=O)N3CCc4ccccc43)nc(-c3cccc(F)c3)nc2n(C)c1=O	none (no result: HT1080-NT tox, HT1080 IDH1KD tx)
O=C(NCc1ccccc1)C(c1ccc(C(F)(F)F)cc1)n1c(=O)c(-c2ccccc2)nc2ccccc21 (centres undefined)	KB-V1 MDR tox inconclusive
Cc1cccc(N2CCN(CCNC(=O)Nc3ccc(Cl)cc3)CC2)c1C	TDP1 cell CPT 13µM, DT40 TDP1 no CPT 13µM (no result: HT1080-NT tox, HT1080 IDH1KD tx, KB-3-1 cytotox, KB-V1 MDR tox)
CCCN1CNc2c(c(=O)[nH]c(=S)n2CCc2ccc(OC)cc2)C1	none (no result: KB-3-1 cytotox, KB-V1 MDR tox)
Cc1cccc(NS(=O)(=O)c2ccc(NC(=O)N3CCCC3)cc2)c1	KB-3-1 cytotox inconclusive (no result: HT1080-NT tox, HT1080 IDH1KD tx)
COc1ccc(-c2ccc(C(=O)Nc3ccccc3)c3occc23)c(C)c1	HT1080-NT tox inconclusive, HT1080 IDH1KD tx inconclusive, TDP1 cell CPT 21µM, DT40 TDP1 no CPT inconclusive, KB-3-1 cytotox inconclusive, KB-V1 MDR tox inconclusive
Brc1cccc(/C=N/Nc2nn[nH]n2)c1	none
CC(C)Oc1ccc(C(=O)Nc2ccc(Cl)c(S(=O)(=O)Nc3ccc(Cl)cc3)c2)cc1	HT1080-NT tox inconclusive, TDP1 cell CPT inconclusive, DT40 TDP1 no CPT inconclusive, KB-3-1 cytotox inconclusive, KB-V1 MDR tox 5.8µM
COc1ccccc1CN1CCN(C2CCN(C(=O)Nc3ccccc3)CC2)C(=O)C1=O	none (no result: HT1080-NT tox, HT1080 IDH1KD tx)
CCCCC(=O)NNC(=S)NC(=O)c1ccc([N+](=O)[O-])cc1	TDP1 cell CPT inconclusive, DT40 TDP1 no CPT 29.1µM, KB-3-1 cytotox inconclusive
Cc1ccc(/C=C/C(=O)N2CCCC(C)C2)cc1 (centres undefined)	DT40 TDP1 no CPT inconclusive, KB-V1 MDR tox 16µM
